Screens deposited in PubChem by National Center for Advancing Translational Sciences (NCATS).
In the library only some 0.71% were active in any assay of this set; here they are far more common.
RECQ1 helicase = RECQ1 (human) helicase inhibition. P46063. RECQ1 DNA unwinding, red fluorescence kinetic read. Potency, µM (series often up to 57.3 µM), for the others: at the highest dose activity, negative = inhibition, actives largely listed as inhibitors. hit rate 0.54% among 240,000;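 further: plate controls were vehicle for no effect and no enzyme for full effect; nearly all actives have a fitted effect of over 30% in size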
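RECQ1T1 50 nM; forked duplex (20 bp + 30-nt ss tails) 200 nM, ATP 2 mM final; pH 8.0, 2 mM MgCl2, 2.5 ug/ml poly(dI-dC); 15 min compound preincubation; discontinuous kinetic read over 2 h at RT.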
TexasRed fluor = alters Texas Red total fluorescence, flagging assay interference; TRb/SRC2 Texas Red total fluorescence interference; Potency, µM (titrated, usually from 106 µM), for the others: top-dose fluorescence change, negative = quenching; hit rate 0.29% among 280,000; AID 1479; active means well fitted curve in either direction with a large enough effect; further: on the % scale 0 is the no-effect control and ±100 the full control effect
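Flags fluorescent or light-absorbing compounds by total fluorescence, S + 2P, at 555 nm excitation and 632 nm emission. Mixture: 20 nM Texas Red SRC2 peptide, 0.6 uM human TRb LBD, 1 uM T3, 5% DMSO; compound exposure 5 h at ambient temperature.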
TRb-SRC2 inh = TRbeta-SRC2 interaction inhibition; P10828; TRbeta-SRC2 peptide binding, fluorescence polarization; receptor liganded with 1 µM T3; Potency, µM (series often up to 106 µM), inactives show at the top dose activity change, negative = inhibition, most hits filed as inhibitors; hit rate 0.065% among 280,000; AID 1469;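 further: plate controls were bound peptide for no effect and peptide without receptor for full effect; nearly all actives have a fitted effect of over 50% in size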
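A fluorescence polarization screen tested compounds at multiple concentrations against complex formation between 0.6 uM TRb ligand-binding domain and 20 nM Texas Red SRC2 peptide, with 1 uM T3 present; readout after 5 hr.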
ERG-DNA inh = inhibitors of human ERG Ets domain-DNA interaction | Potency, µM (doses to about 76.9 µM), for inactives: top-dose FP activity, negative = inhibition, actives largely listed as inhibitors | AID 624246 | hit rate 0.028% among 370,000 | fluorescence polarization, His-ERG Ets domain / labelled DNA; active means well fitted inhibition curve with a large enough effect in the polarisation, with a control signal flat; the % refers to the polarisation;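 further: polarization taken with two DNA probes labelled with fluorescein and Texas red; % of control where 0% means no effect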
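His-tagged ERG Ets domain (1 uM in the protein solution; 300mM KCl, 50mM Tris-HCl, 1mM EDTA, 1mM DTT, pH 7.5) received compound, then a probe mix of 5 nM fluorescein-DNA and 100nM Texas-615-DNA. Fluorescence polarization was read for both dyes.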
RGS12 GoLoco inh = inhibitors of human Gai1-RGS12 GoLoco interaction (red fluorophore); P63096; Gai1:RGS12 GoLoco peptide FP, rhodamine, 10 min; Potency, µM (highest dose often 61.6 µM), inactives show at the highest dose activity, negative = inhibition, actives largely listed as inhibitors; hit rate 0.44% among 230,000; AID 880; active means well fitted inhibition curve with a large enough effect, not every such curve was filed as active; inactive means no such curve, though single readings can be large or run the other way; further: on the % scale 0 is the no-effect control and ±100 the full control effect; nearly all actives have a fitted effect of over 30% in size
Target sequence (P63096 whole entry, looked up): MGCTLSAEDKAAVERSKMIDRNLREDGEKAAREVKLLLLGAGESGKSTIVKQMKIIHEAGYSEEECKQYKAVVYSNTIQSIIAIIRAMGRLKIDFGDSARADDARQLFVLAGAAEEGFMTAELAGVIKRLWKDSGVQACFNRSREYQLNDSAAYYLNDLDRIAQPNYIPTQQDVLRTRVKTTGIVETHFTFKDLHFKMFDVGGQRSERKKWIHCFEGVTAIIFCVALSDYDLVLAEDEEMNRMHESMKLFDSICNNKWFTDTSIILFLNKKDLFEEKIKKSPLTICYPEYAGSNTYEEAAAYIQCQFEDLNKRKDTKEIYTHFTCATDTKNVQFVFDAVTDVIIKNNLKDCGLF
BLM inh = blocks DNA unwinding by human BLM helicase. recombinant BLM DNA unwinding, fluorescence dequenching. P54132. AID 2528. hit rate 0.2% among 350,000. Potency, µM (series often up to 56.1 µM), for the others: at the highest dose activity change, negative = inhibition, usual class: inhibitors;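 further: plate controls were vehicle for no effect and no enzyme for full effect; nearly all actives have a fitted effect of over 35% in size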
Numbers without * were called inactive; [ ] = dose if it differs, or a comment. Unless noted, the call rests on the fitted dose curve; in most records, active means well fitted curve in the direction sought with a large enough effect; inconclusive means small, poorly fitted or top-dose-only effect, or another doubt; inactive means no such curve, though single readings can be large; an effect the other way counts as inactive or inconclusive. Potency means the concentration at half of the fitted maximal effect.

Results for C(=N\Nc1nc(Nc2ccccc2)nc(N2CCOCC2)n1)/c1c[nH]c2ccccc12 ?
RECQ1 helicase: -9.9%; TexasRed fluor: -9.8%; TRb-SRC2 inh: -6.8%; ERG-DNA inh: inconclusive; RGS12 GoLoco inh: 7.0%; BLM inh: -10.8%

How did CCc1ccccc1NC(=O)CC(C)n1nc(C)cc1C (configuration not stated) do in these assays?
TexasRed fluor: -1.5%; TRb-SRC2 inh: -6.4%; ERG-DNA inh: -11.1%; BLM inh: 1.2%

What do the screens show for `O=C1CSC(=S)N1/N=C/c1cc(Br)ccc1O`?
BLM inh: -4.1%

What do the screens show for `CC1(C)C=C2C(=NN(c3ccccc3)C(N)=C2C#N)CO1`?
ERG-DNA inh: inconclusive; BLM inh: 17.8µM*

Results for CCN(CC)Cc1cc(O)c(CN(CC)CC)cc1O ?
RECQ1 helicase: 25.1µM*; TexasRed fluor: inconclusive; TRb-SRC2 inh: -9.9%; ERG-DNA inh: -9.3%; RGS12 GoLoco inh: 7.94µM*; BLM inh: -1.5%

What do the screens show for `COc1ccc(NC(=O)NC(C)(C(F)(F)F)C(F)(F)F)cc1`?
RECQ1 helicase: -0.4%; TexasRed fluor: 0.8%; TRb-SRC2 inh: 0.3%; ERG-DNA inh: -3.8%; RGS12 GoLoco inh: -9.8%; BLM inh: -5.9%

Results for CCc1ccc(NC(=O)CSc2nc(-c3ccccc3Cl)nc3c2Cc2c(CO)cnc(C)c2O3)cc1 ?
TexasRed fluor: 0.9%; TRb-SRC2 inh: 5.3%; ERG-DNA inh: 19.6%; BLM inh: 2.4%

Results for CCc1c(C)nc2c(OC)cccc2c1SCCC(=O)O ?
RECQ1 helicase: -3.8%; TexasRed fluor: 0.794µM*[quencher]; TRb-SRC2 inh: -23.7%[53 µM]; ERG-DNA inh: -5.5%; RGS12 GoLoco inh: -3.9%; BLM inh: -1.5%

How did CC(C)C[C@H](NC(=O)[C@@H]1CCCN1C(=O)[C@H](Cc1ccccc1)NC(=O)[C@H](C)NC(=O)[C@H](CCC(=O)O)NC(=O)[C@H](C)NC(=O)[C@H](CO)NC(=O)[C@H](CCC(=O)O)NC(=O)[C@H](CC(=O)O)NC(=O)[C@H](CCC(=O)O)NC(=O)[C@H](C)NC(=O)CNC(=O)[C@H](CC(N)=O)NC(=O)[C@@H]1CCCN1C(=O)[C@H](Cc1ccc(O)cc1)NC(=O)[C@@H](NC(=O)[C@H](CCCCN)NC(=O)[C@@H](NC(=O)[C@@H]1CCCN1C(=O)[C@@H](N)CCCNC(=N)N)C(C)C)C(C)C)C(=O)N[C@@H](CCC(=O)O)C(=O)N[C@@H](Cc1ccccc1)C(=O)O do in these assays?
RECQ1 helicase: -4.9%; TexasRed fluor: -4.0%; TRb-SRC2 inh: 1.4%; BLM inh: 3.6%

What do the screens show for `Cc1cccc(N2CCN(C(=O)C3CCCN(S(=O)(=O)c4ccc(Br)s4)C3)CC2)c1C` (configuration not stated)?
TexasRed fluor: 0.7%; TRb-SRC2 inh: 2.0%; ERG-DNA inh: -1.8%; BLM inh: -8.3%

How did COc1ccc(C2CC(=O)C3=C(C2)Nc2ccccc2N(C(=O)CCC(=O)O)C3c2ccc(F)cc2)cc1 (configuration not stated) do in these assays?
RECQ1 helicase: -15.7%; TexasRed fluor: -4.9%; TRb-SRC2 inh: -2.3%; ERG-DNA inh: 6.2%; RGS12 GoLoco inh: 5.62µM*; BLM inh: 6.9%

What do the screens show for `COC(=O)c1ccc(NC(=O)C(=O)NCC(c2cccnc2)N2CCN(c3ccccc3)CC2)cc1` (configuration not stated)?
TexasRed fluor: -1.1%; TRb-SRC2 inh: 0.3%; ERG-DNA inh: 7.0%; BLM inh: -6.4%

What do the screens show for `O=C(Nc1ccc(C2=NCCN2)cc1)c1ccc(Cl)c(C(=O)Nc2ccc(C3=NCCN3)cc2)c1`?
RECQ1 helicase: 13.2%; TexasRed fluor: -4.5%; TRb-SRC2 inh: -2.6%; RGS12 GoLoco inh: 22.7%; BLM inh: 251.2%

What do the screens show for `O=C(NCC(c1cccnc1)N1CCc2ccccc2C1)C(=O)Nc1ccc(F)cc1F` (configuration not stated)?
TexasRed fluor: 2.82µM*[quencher]; TRb-SRC2 inh: inconclusive; ERG-DNA inh: 3.5%; BLM inh: -5.3%

How did Cc1[nH]n(-c2ccccc2)c(=S)c1C=Nc1cccc([N+](=O)[O-])c1 do in these assays?
RECQ1 helicase: inactive; TexasRed fluor: 0.1%; TRb-SRC2 inh: 2.5%; ERG-DNA inh: 1.5%; RGS12 GoLoco inh: 12.6µM*; BLM inh: 0.2%

How did Cc1ccccc1NC1=C/C(=N\S(=O)(=O)c2cccs2)c2ccccc2C1=O do in these assays?
RECQ1 helicase: -4.4%; TexasRed fluor: -3.3%; TRb-SRC2 inh: -22.1%; ERG-DNA inh: -8.8%; RGS12 GoLoco inh: 11.9%; BLM inh: 20µM*

How did Cn1c(=S)[nH]c(=O)c2ncc(=O)[nH]c21 do in these assays?
RECQ1 helicase: 0.2%; TexasRed fluor: -1.9%; TRb-SRC2 inh: 9.3%; ERG-DNA inh: 14.1µM*; RGS12 GoLoco inh: -6.0%; BLM inh: -2.1%

Results for COc1cc2c(cc1OC)C(=O)N(C)CC2 ?
RECQ1 helicase: 2.3%; TexasRed fluor: 1.4%; TRb-SRC2 inh: -6.5%; ERG-DNA inh: -6.2%; RGS12 GoLoco inh: 2.8%; BLM inh: -8.5%
